This is an account of results in PubChem BioAssay (NCATS).

The structures appear in SMILES notation. Records with an inconclusive call do not appear. A number with no mark means an inactive call. Activity calls are given as the source filed them. Calls follow the shape of the dose curve; as a rule, active = well fitted inhibition curve with a large enough effect; inconclusive = small, poorly fitted or top-dose-only effect; inactive = flat fitted curve, though single readings scatter.

In one assay the test system is CRL-7250. Briefly: Cytotoxic Profiling of Annotated Libraries Using Quantitative High-Throughput Screening (AID 1296008). Also: potency is read from the fitted curve at half-maximal effect. As to max response: % is scaled to controls: 0 for no effect and ±100 for the full control effect. As to conditions: Five cell lines viability, CellTiter-Glo ATP luminescence, 48-72 h; max response: stronger effect = lower value. The method in brief:
(§1)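 Cytotoxicity was measured as CellTiter-Glo ATP luminescence, read after 10 min at room temperature. Compound treatment of the cells lasted 48 or 72 hr at 37 degrees Celsius in a qHTS format.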
Background: ATP-based viability assays read luminescence as a measure of living cells.

The next assay deals with HEK293. Described as above. The following applies: Five cell lines viability, CellTiter-Glo ATP luminescence, 48-72 h; max response: stronger effect = lower value. The method in brief:
as §1

In assay [1] the test system is HaCat. The description is as above. The following applies: Five cell lines viability, CellTiter-Glo ATP luminescence, 48-72 h; max response: stronger effect = lower value. In outline:
as §1

The test system of another assay is KB-3-1. The description is as above. The following applies: Five cell lines viability, CellTiter-Glo ATP luminescence, 48-72 h; max response: stronger effect = lower value. In outline:
as §1

In another assay the test system is NIH3T3. The description is as above. The following applies: Five cell lines viability, CellTiter-Glo ATP luminescence, 48-72 h; max response: stronger effect = lower value. The method in brief: as §1
Assay [2] concerns HACAT. Briefly: qHTS assay to identify novel small-molecules to repurpose for Merkel cell carcinoma treatment (AID 1296009). The following applies: MCC and control cell lines, CellTiter-Glo viability, 72 h; at 44.8 µM (top of the series) unless noted. The method in brief: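 After compound transfer in DMSO, plates were kept 72 hr at 37 degree celsius. Luminescent ATP signal from CellTiter-Glo served as viability measure, normalized against DMSO and no-cell controls.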
(In general: qHTS replaces the single test concentration by a dilution series.)
Also: nearly all actives have a fitted effect of over 60% in size.

Consider `CC(=O)C1CCC(=O)N1Cc1ccccc1` (configuration not stated), for which the outcome in the assay on CRL-7250, in the assay on HaCat [1] and in the assay with HACAT [2] was inactive. The max response was -9.27% in the assay on HEK293, -4.66% in the assay on KB-3-1 and 3.14% in the assay on NIH3T3.

Consider `CC(C)(O)C(O)C(=O)OCc1ccc(O[C@@H]2O[C@H](CO)[C@@H](O)[C@H](O)[C@H]2O)cc1` (some centres not stated), for which the results for the max response with CRL-7250, in the assay on HEK293 and in the assay with NIH3T3 were -9.18%, 2.94% and -2.16%, respectively. The outcome in the assay on HaCat [1] and with KB-3-1 was inactive. In addition, the outcome in the assay with HACAT [2] is “inactive [at 17.4 µM]”.

Turning to `COc1cc(C(C)=O)ccc1O[C@@H]1O[C@H](CO)[C@@H](O)[C@H](O)[C@H]1O`, the max response was -12.2% in the assay on CRL-7250, -0.593% with HEK293, 6.72% in the assay with KB-3-1 and 0.808% with NIH3T3. In addition, the compound was called inactive in the assay on HaCat [1] and in the assay with HACAT [2].

As for `NC(=O)C(O[C@@H]1O[C@H](CO[C@@H]2O[C@H](CO)[C@@H](O)[C@H](O)[C@H]2O)[C@@H](O)[C@H](O)[C@H]1O)c1ccccc1` (some centres not stated), the outcome in the assay with CRL-7250 and in the assay with HaCat [1] was inactive. The results for the max response in the assay on HEK293, with KB-3-1 and with NIH3T3 were -77.8%, 4.92% and 4.15%, respectively. In addition, in the assay on HACAT [2], the outcome is “inactive [at 17.4 µM]”.

Consider `CCc1cc(CC[C@]2(C3CCCC3)CC(O)=C(Cc3nc4nc(C)cc(C)n4n3)C(=O)O2)cc(CC)n1`, for which the result in the assay with CRL-7250, with HaCat [1] and in the assay on HACAT [2] was inactive. The max response with HEK293 is 0.838%; in the assay with KB-3-1, -0.912%; with NIH3T3 it was -7.94%.

On to `COc1cc(/C=C/C(=O)OC[C@H]2O[C@@H](OC3OC=C(C(=O)O)C4C(O)CC(C)(O)C34)[C@H](O)[C@@H](O)[C@@H]2O)cc(OC)c1O` (some centres not stated), for which the max response in the assay on CRL-7250 was -14.2%; with HEK293, -83.6%; in the assay with KB-3-1, 9.94%; in the assay on NIH3T3 it was 4.03%. The compound was classed as inactive with HaCat [1]. The outcome in the assay on HACAT [2] is “inactive [at 17.4 µM]”.

Turning to `COC1CC(O[C@H]2CC[C@@]3(C)C(=CC[C@]4(O)C3[C@H](O)[C@@H](O)[C@]3(C)[C@@H]([C@H](C)O)CC[C@@]34O)C2)OC(C)C1OC1CC(OC)C(OC2CC(OC)C(OC3OC(C)C(OC4OC(CO)C(O)C(O)C4O)C(OC)C3O)C(C)O2)C(C)O1` (some centres not stated), the max response in the assay on CRL-7250 is -21.7%; with HEK293, -82.7%; with KB-3-1, 2.22%; in the assay on NIH3T3, -54.6%. In the assay on HaCat [1], the compound was classed as inactive. For the same compound, the outcome in the assay on HACAT [2] was “inactive [at 9.27 µM]”.

Consider `COc1ccccc1N1CCN(CCCCNC(=O)c2ccc(-c3cscn3)cc2)CC1`, for which the max response in the assay with CRL-7250 was -3.11%; in the assay with KB-3-1 it was -12.5%; in the assay on NIH3T3 it was 1.48%. Moreover, in the assay on HEK293, the Potency was 20.6 µM (active). Further, the call with HaCat [1] and in the assay with HACAT [2] was inactive.

In the case of `COC(=O)C1=C[C@@H](O)[C@@H](O)[C@H](O[C@@H]2O[C@H](CO)[C@@H](O)[C@H](O)[C@H]2OC(=O)/C=C/c2ccccc2)C1`, the max response in the assay with CRL-7250 is -2.62%; in the assay on HEK293, -6.26%; in the assay with KB-3-1, -5.3%; with NIH3T3, -1.73%. In addition, the compound was classed as inactive in the assay with HaCat [1]. Moreover, the outcome with HACAT [2] was “inactive [at 17.4 µM]”.

On to `C=C1CC23CC(=O)C4C(CO)(CO)CCCC4(C)C2CCC1C3` (configuration not stated), for which the compound was classed as inactive with CRL-7250, in the assay on HaCat [1], in the assay on KB-3-1 and with HACAT [2]. Moreover, the max response with HEK293 was 2.8%; with NIH3T3 it was -8.41%.

On to `CC1=C2C[C@@]3(C)C(CCC[C@@H]3C)C(O)C2(O)OC1=O` (some centres not stated), for which the max response in the assay on CRL-7250 is -37.7%; in the assay with HEK293 it was -7.76%; in the assay on KB-3-1 it was -14%; in the assay on NIH3T3, -21.1%. In addition, the result in the assay on HaCat [1] and in the assay with HACAT [2] was inactive.

In the case of `CC1CCCCCCCc2cc(O)cc(O)c2C(=O)O1` (configuration not stated), the compound was called inactive with CRL-7250, with HaCat [1], in the assay with KB-3-1 and in the assay with HACAT [2]. In addition, the max response in the assay on HEK293 was 0.839%; in the assay on NIH3T3, 0.752%.

Regarding `COC(=O)[C@]1(Cc2ccc(O)c(CC=C(C)C)c2)OC(=O)C(O)=C1c1ccc(O)cc1`, the max response in the assay on CRL-7250 is 1.22%; with HEK293, 3.25%; with NIH3T3, 0.954%. The call with HaCat [1] and in the assay on KB-3-1 was inactive. Moreover, the outcome in the assay on HACAT [2] is “inactive [at 17.4 µM]”.

`O=C(Cn1c2ccccc2c2nc3n(c(=O)c21)CCS3)N1CCCC1`: the compound was classed as inactive in the assay with CRL-7250, in the assay with HaCat [1], in the assay with KB-3-1 and with HACAT [2]. Besides, the max response in the assay with HEK293 was -15.3%; in the assay with NIH3T3, 1.74%.

`O=C(Cc1ccccc1)OC[C@H]1O[C@H](O[C@H]2O[C@H](CO)[C@@H](O)[C@H](O)[C@H]2O)[C@H](O)[C@@H](O)[C@@H]1O`: the max response was -5.14% with CRL-7250, 4.52% in the assay with HEK293, 9.38% in the assay with KB-3-1 and 0.692% in the assay on NIH3T3. For the same compound, the result with HaCat [1] was inactive. For the same compound, in the assay on HACAT [2], the outcome is “inactive [at 17.4 µM]”.

Regarding `C/C=C1/[C@H](O[C@@H]2O[C@H](CO)[C@@H](O)[C@H](O)[C@H]2O)OC=C(C(=O)OC)[C@H]1CC(=O)OCCc1ccc(OC(=O)C[C@@H]2C(C(=O)OC)=CO[C@@H](O[C@@H]3O[C@H](CO)[C@@H](O)[C@H](O)[C@H]3O)/C2=C/C)cc1`, the max response in the assay with CRL-7250 was -8.75%; in the assay on HEK293 it was -1.34%; with NIH3T3, 2.32%. Besides, the result in the assay with HaCat [1] and in the assay on KB-3-1 was inactive. Moreover, the outcome in the assay with HACAT [2] was “inactive [at 9.27 µM]”.

As to `COC(=O)C1=CO[C@@H](O[C@@H]2O[C@H](CO)[C@@H](O)[C@H](O)[C@H]2O)[C@H]2[C@@H]1[C@H](O)C[C@]2(C)O`, the compound was classed as inactive in the assay on CRL-7250, in the assay on HaCat [1] and in the assay on KB-3-1. The max response in the assay on HEK293 is -1.47%; with NIH3T3 it was -11.4%. Besides, the outcome in the assay on HACAT [2] was “inactive [at 17.4 µM]”.
